Screening results (PubChem BioAssay)
ATXN2 expr inh: Primary qHTS for Inhibitors of ATXN expression; HEK-293 ATXN2-luciferase reporter, luminescence, 24 h; Potency, µM (series often up to 57 µM), for the others: at the top dose activity change, negative = inhibition, actives largely listed as inhibitors; 360,000 compounds, 0.72% hits; AID 1745845, 2022; also: potency is read from the fitted curve at half-maximal effect; % is scaled to controls: 0 for no effect and ±100 for the full control effect; nearly all actives have a fitted effect of over 55% in size
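qHTS (up to 57 uM final) was run with 24 h compound exposure of reporter cells at 37 °C. Each well was multiplexed: SteadyGlo luminescence measured ATXN2-luciferase expression after a fluorogenic Gly-Phe-AFC viability readout (25 uM final).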
IL-1B inflam inh: qHTS for Inhibitors of Inflammasome Signaling: IL-1-beta AlphaLISA Primary Screen; THP-1 LPS/ATP IL-1B secretion, AlphaLISA, 16 h; hits give low values; activity change, % at 57.5 µM; 360,000 compounds, 4.7% hits; in the data active = activity change below about -50%; inconclusive = mostly about -30% to -49%; also: % is scaled to controls: 0 for no effect and ±100 for the full control effect
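THP-1 cells pretreated 1 hr with compounds (up to 57.5 uM final), then stimulated with LPS (250 ng/mL final) plus ATP (1.25 mM final); secreted IL-1B measured by AlphaLISA after 16 hr, decreased signal indicating inhibition.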
USP2a block: qHTS Assay for Inhibitors of Ubiquitin-specific Protease USP2a Using CHOP2 as the Reporter; USP2 core, Ub-CHOP2 coupled fluorogenic reporter, 485/531; Potency, µM (top dose mostly 38.3 µM), for inactives: at the top dose activity change, negative = inhibition, most hits filed as inhibitors; 330,000 compounds, 0.01% hits; AID 463254, 2010;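 also: potency is read from the fitted curve at half-maximal effect; plate controls were DMSO wells for no effect and full inhibition by NEM control for full effect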
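USP2 core (10nM final) preincubated 30min RT with compound in 20mM Tris-HCl pH 8.0, 2mM CaCl2, 2mM beta-mercaptoethanol, 0.05% CHAPS; 25nM Ub-CHOP2 plus 25nM reporter substrate added, fluorescence (Ex485/Em531) read after 60min.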
USP1 inh: Inhibitors of USP1/UAF1: Primary Screen | recombinant USP1/UAF1, Ub-Rhodamine cleavage fluorescence | Potency, µM (titrated, usually from 57.1 µM), for the others: top-dose activity change, negative = inhibition, hits mostly inhibitors | 390,000 compounds, 0.23% hits | AID 743255, 2014; also: potency is read from the fitted curve at half-maximal effect; % is scaled to controls: 0 for no effect and ±100 for the full control effect; nearly all actives have a fitted effect of over 60% in size
Target sequence (O94782 whole entry, looked up): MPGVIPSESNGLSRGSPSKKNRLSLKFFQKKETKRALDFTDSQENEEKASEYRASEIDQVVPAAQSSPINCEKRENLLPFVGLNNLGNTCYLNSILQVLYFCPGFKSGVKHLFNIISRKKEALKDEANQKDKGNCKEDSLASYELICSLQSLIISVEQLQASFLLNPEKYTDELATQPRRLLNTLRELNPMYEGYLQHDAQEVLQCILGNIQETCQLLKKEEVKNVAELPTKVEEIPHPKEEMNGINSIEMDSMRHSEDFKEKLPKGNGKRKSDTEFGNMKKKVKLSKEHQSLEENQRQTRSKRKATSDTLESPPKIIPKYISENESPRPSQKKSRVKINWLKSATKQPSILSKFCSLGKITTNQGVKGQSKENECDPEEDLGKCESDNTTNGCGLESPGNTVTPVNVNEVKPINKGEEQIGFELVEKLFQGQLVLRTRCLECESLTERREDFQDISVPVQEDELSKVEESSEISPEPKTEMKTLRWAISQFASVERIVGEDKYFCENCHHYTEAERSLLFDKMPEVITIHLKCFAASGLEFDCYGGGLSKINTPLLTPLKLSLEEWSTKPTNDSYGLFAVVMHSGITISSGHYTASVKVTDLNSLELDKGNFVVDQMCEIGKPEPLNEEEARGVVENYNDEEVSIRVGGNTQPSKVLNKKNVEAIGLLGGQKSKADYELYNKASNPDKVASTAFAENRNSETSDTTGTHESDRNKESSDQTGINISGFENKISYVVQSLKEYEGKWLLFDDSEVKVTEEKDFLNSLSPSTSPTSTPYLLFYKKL
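High-throughput fluorogenic screen: 1nM USP1/UAF1 complex, Ub-Rho substrate 150nM final, 50mM HEPES pH 7.8 with 0.5mM EDTA, 0.1 mg/ml BSA, 1mM TCEP and 0.01% Tween-20.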
S2 tox: Viability Counterscreen for Primary qHTS for Inhibitors of ATXN expression. S2 cells (HEK-293 line with an ATXN2-luciferase reporter) viability, CellTiter-Fluor protease fluorescence, 24 h. Potency, µM (series often up to 56.7 µM), usual class: cytotoxic. 400,000 compounds, 0.49% hits; also: potency is read from the fitted curve at half-maximal effect; nearly all actives have a fitted effect of over 40% in size
An asterisk follows results filed as active; i = inactive; ? = inconclusive; · = no result given; ! = not active in a repeat; [ ] = remark or other dose. This is a sample that favours compounds with a hit; in the whole collection about 4.8% have one here. Unless noted, calls follow the shape of the dose curve; as a rule, active = well fitted curve in the direction sought with a large enough effect; inconclusive = small, poorly fitted or top-dose-only effect, or another doubt; inactive = no such curve, though single readings can be large; an effect the other way counts as inactive or inconclusive.

SMILES	ATXN2 expr inh	IL-1B inflam inh	USP2a block	USP1 inh	S2 tox
C=C1CCC[C@]2(C)C[C@H]3OC(=O)C(CNCC(C)C)[C@H]3CC12 (stereo partly drawn)	-11%	-69*	1%	-6%	i
CSC1=NSC2=NC(=O)/C(=C\c3coc4ccccc4c3=O)C(=N)N12	-5%	5	?	22µM*	i
Cc1ccc(C)c(CN2CCC(CNC(=O)Nc3ccc(C)c(C)c3)CC2)c1	?	-64*	-1%	-23%	i
CCN(CC)C(=O)c1ccc2c3c(cccc13)C(=O)N(CCc1ccc(OC)c(OC)c1)C2=O	?	-73*	-1%	-23%	·
COc1ccc(CCNC(=O)c2cc(S(=O)(=O)N3CCOCC3)cn2C)cc1OC	-10%	-12	-1%	-2%	i
C=CCc1cccc2cc(C(=O)N3CCN(C(=O)c4ccccc4)CC3)c(=O)oc12	14%	-7	2%	-10%	i
CCN(CC)c1ccc(C=Nc2cccc(S(=O)(=O)N3CCOCC3)c2)c(O)c1	-3%	-8	2%	-17%	?
CCCn1c2ccccc2c2nnc(SCCN3CCOCC3)nc21	-13%	-18	0%	-17%	i
Cc1ccc2c(c1)c1c3n2CCN[C@H]3CCC1	·	·	·	·	i
COc1ccc(NC(=O)C2=Cc3ccccc3OC2)cc1	17%	-51*	1%	-8%	i
COc1ccc(C(=O)/C=C2\Sc3ccccc3N2C)cc1	33%[11.3 µM]	-2	2%	-8%	·
O=C(c1ccc(CS(=O)Cc2ccc(Cl)cc2)o1)N1CCN(c2ccccn2)CC1 (stereo not drawn)	-28%	-62*	-4%	-11%	i
CC(=O)c1ccc(Nc2cc(C)nc3ccc(C)cc23)cc1	-29%	-104*	-1%	-20%	?
Cc1cccc(NS(=O)(=O)c2ccc3c(c2)n(C)c(=O)n3C)c1C	·	·	·	6%	·
COc1ccc(CNC(=O)Cn2c(SCC(=O)Nc3ccc(C)c(C)c3)nc3ccccc32)cc1	-1%	·	·	-9%	i
COCCCn1c(O)c(/C=C2\N=C(C#N)C(=Nc3ccc(C)cc3)O2)sc1=S	?	-82*	11%	-23%	35µM*
CC(C)(C)OC(=O)N1CCN(C(=O)c2[nH]cnc2C(=O)Nc2ccc(Cl)cc2)CC1	-33%	-52*	-4%	-35%	i
Cc1cccc(C(=O)N/N=C/c2cc(Br)c(Br)o2)c1	7%	-55*	4%	-16%	?
Cc1cc(=O)oc2cc(Oc3ncccc3[N+](=O)[O-])ccc12	-15%	3	1%	-10%	i
O=C(c1ccc2c(c1)OCO2)N(Cc1cc2cc3c(cc2nc1N1CCOCC1)CCC3)CC1CCCO1 (stereo not drawn)	·	·	·	·	i
CSc1ccc(CN2CCN(Cc3ccc([N+](=O)[O-])cc3)CC2)cc1	-13%	-67*	1%	-16%	?
Oc1ccc(CN2CCC(Cc3ccccc3)CC2)c2cccnc12	?	-53*	-1%	-8%	i
Cc1cc(C(=O)NCc2nc(-c3cccc(NC(=O)c4ccccc4)c3)oc2C)nc(C)n1	·	·	·	·	i
CCc1ccc(CNC(=O)c2nn(C)c3c2CS(=O)(=O)c2ccccc2-3)cc1	-2%	-18	0%	-5%	i
COc1ccc(-c2[nH]c3ccccc3c2SCCNC(=O)c2cc3ccccc3oc2=O)cc1	9%	20	5%	-4%	?
SMILES	ATXN2 expr inh	IL-1B inflam inh	USP2a block	USP1 inh	S2 tox
COc1ccccc1-c1nc(SCC(=O)Nc2ccc(C)c(C)c2)n[nH]1	?	·	·	-16%	i
Cc1cccc(N2CCN(C(=O)CCCn3c(=O)[nH]c4ccsc4c3=O)CC2)c1C	5%	·	·	-29%	?
CCOP(=O)(OCC)c1nc(-c2cccc3ccccc23)oc1N1CCOCC1	-14%	-73*	-1%	-17%	·
Clc1cccc(/C(Cc2nc3ccccc3[nH]2)=N\Nc2ccccc2)c1	39%	-78*	0%	-10%	i
O=C(NCCOc1ccccc1Cl)c1cccc2c1C(=O)c1ccc(Cl)cc1S2(=O)=O	?	-30	0%	-25%	·
COc1cc(C(=O)Oc2c(CN3CCOCC3)cc(Cl)c3cccnc23)cc(OC)c1OC	1.6µM*	33	0%	-25%	1.6µM*
N[C@@H](C(=O)N[C@@H]1C(=O)N2C(C(=O)O)=C(CSc3cn[nH]n3)CS[C@H]12)c1ccc(O)cc1	·	·	·	·	i
c1ccc(-n2c(SCc3nc(-c4cccs4)no3)nnc2-c2ccco2)cc1	-10%	-75*	1%	12%	i
CN(C)CCCNC(=O)c1cc(C(=O)c2cccc(Cl)c2Cl)c[nH]1	-14%	-58*	6%	-28%	i
CCOc1ccccc1NC(=O)C1CCCN(c2ncnc3onc(-c4ccc(F)cc4)c23)C1 (stereo not drawn)	7%	·	·	-13%	i
CCN(CC(=O)NCc1cccs1)C(=O)c1ccc(N(C)S(=O)(=O)c2ccc(C)cc2)cc1	-24%	-11	·	-2%	i
O=C1C=C(NCc2ccccc2)c2ccccc2C1=O	-22%[11.3 µM]	-101*	3%	2.5µM*	?
COc1ccc(CN2C(=O)c3ccccc3C2C(=O)NCCc2ccccc2)c(OC)c1 (stereo not drawn)	6%	?	-13%	2%	?
COCCN1Cc2cc3cc(C)ccc3nc2SC1=Nc1ccc(OC)cc1	-9%	-53*	-1%	-28%	i
Cn1c(N)c(C(=O)CSc2nnc(C3CC3)n2Cc2ccccc2)c(=O)[nH]c1=O	1%	7	0%	-20%	i
COc1ccc(/C=C/c2c([N+](=O)[O-])c(=O)n(C)c(=O)n2C)cc1O	6%	-83*	0%	-6%	i
COc1ccc(N2CCN(C(=O)C(=O)c3cccc([N+](=O)[O-])c3)CC2)cc1	·	8	·	·	·
Cc1cc(C)c(NC(=O)Cc2ccc(-n3c(C)nc4cccnc43)cc2)c(C)c1	·	·	·	-17%	·
Cn1cccc1-c1cc(C(=O)N/N=C/C=C/c2ccccc2)[nH]n1	-24%	-91*	-1%	-18%	i
COc1cccc(C(=O)N2CCN(Cc3cc(Br)ccc3OC)CC2)c1	-13%	-51*	0%	-18%	i
COc1ccc(OCC(=O)N(C)Cc2ccccc2)cc1	5%	-14	3%	-23%	i
CC(C)c1ccc(CNc2nc(NCC3CC3)nc3ccsc23)cc1	?	-30	·	·	·
